# Bioassay records: PubChem, The Scripps Research Institute Molecular Screening Center
# FBW7 activator: FBW7 E3 ligase activators, primary screen, biochemical, AlphaScreen, human; AID 1259310, 2017; AlphaScreen FBW7–phospho-cyclin E peptide binding, activator screen; 650,000 compounds, 0.13% hits; normalized activity (activation), % at 26.1 µM; in the data active means normalized activity above about 1.9%;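 further: purified mutant Fbw7 with reduced substrate affinity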
# TEAD-YAP block: TEAD-YAP interaction inhibition, primary screen, TEAD-YAP interaction inhibitor project, luminescence, HEK-TIYL cells; 640,000 compounds, 1.4% hits; inhibition, % at 9.12 µM; TEAD-Gal4/YAP UAS-luciferase luminescence; in the data active means inhibition above about 32%;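 further: 0% = median of test compound wells and 100% = reference inhibitor wells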
# MITF inh: MITF inhibitors, primary screen, biochemical, AlphaScreen, human. 650,000 compounds, 0.91% hits. Microphthalmia-associated transcription factor (Homo sapiens), O75030. AlphaScreen MITF homodimerization, bead proximity signal. inhibition, % at 2.6 µM; in the data active means inhibition above about 50%;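 further: 0% = vehicle wells with protein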
# GPR151 activ: activators of human GPR151, primary screen, cell-based, PathHunter beta-arrestin, luminescence | PathHunter beta-arrestin GPR151 cells | 650,000 compounds, 1% hits | activation, % at 11.2 µM; in the data active means activation above about 4.9%;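 further: 0% = median of compound wells and 100% = cells with positive control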
# Target sequence (Q8TDV0 whole entry, looked up): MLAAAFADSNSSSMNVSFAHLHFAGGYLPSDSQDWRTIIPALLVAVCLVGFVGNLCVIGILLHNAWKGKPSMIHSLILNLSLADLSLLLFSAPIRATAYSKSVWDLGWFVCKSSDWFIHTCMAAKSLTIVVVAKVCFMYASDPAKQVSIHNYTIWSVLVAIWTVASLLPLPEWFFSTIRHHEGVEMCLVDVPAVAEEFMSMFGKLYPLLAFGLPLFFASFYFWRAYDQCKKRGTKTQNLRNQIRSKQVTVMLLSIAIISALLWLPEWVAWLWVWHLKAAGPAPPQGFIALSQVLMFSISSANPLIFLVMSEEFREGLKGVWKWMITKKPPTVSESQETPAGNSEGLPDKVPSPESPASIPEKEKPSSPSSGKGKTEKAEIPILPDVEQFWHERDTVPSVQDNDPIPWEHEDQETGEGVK
# GPR151 conf act: GPR151 activators, triplicate retest, confirmation, cell-based, PathHunter beta-arrestin, luminescence | shares compounds with GPR151 activ | GPR151 PathHunter beta-arrestin cells, 90 min; % of EA-reagent control over plate median | activation, % at 11.2 µM | 6,700 tested, under 10 active;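 active means mean percent activation across replicates above the confirmation screen cutoff of 4.91%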
# GPR119 counter: GPR119 activators in beta-arrestin cells, counter-screen for GPR151 activator project, cell-based, PathHunter beta-arrestin, luminescence, triplicate | 90 min; 0 = compound-well median, 100 = enzyme-acceptor control | activation, % at 11.2 µM | shares compounds with GPR151 activ | AID 1508611, 2020 | 6,700 compounds, 0.3% hits;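 active means mean percent activation in the counterscreen above 29.09%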;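 further: counterscreen on off-target GPR119 to flag nonselective hits from the GPR151 activator screen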
# * = called active by the depositor; / = no result shown. Shown are actives, neighbours in structure and some others; about 3.4% of the full set was active somewhere.
SMILES,FBW7 activator,TEAD-YAP block,MITF inh,GPR151 activ,GPR151 conf act,GPR119 counter
CC(C)(C)N1CC(CO)OC1c1ccccc1 (centres undefined),0,2,12,4.9*,-1,-5
O=C(Cc1ccc(F)cc1)NCCc1ccc(F)cc1,0,-11,-7,0,/,/
COc1ccccc1N=C(c1ccccc1)c1c(O)n(C)c(=O)n(C)c1=O,0,-3,21,0,/,/
CC(=O)N/C(=C/c1ccccc1Br)C(=O)NC(C)(C)C,0,-4,-12,0,/,/
O=C(Cn1c(-c2cccnc2)nc2ccccc21)N1CCCCCC1,0,10,-4,5.6*,0,2
OCCOc1ccc(CN2CCN(C3CCCCC3)C(CCO)C2)cc1 (centres undefined),0,2,7,2,/,/
N#Cc1cc([N+](=O)[O-])ccc1NC(=O)COC(=O)C1CC1,0,3,9,1,/,/
Cc1nc(N)n2c(SCC(=O)N3CCCC3)nnc2c1Cc1ccccc1,0,-4,21,0,/,/
COc1ccccc1-c1cc2nc(C)c(CCC(=O)Nc3cccc(C(C)=O)c3)c(C)n2n1,0,23,-20,0,/,/
O=C(Nc1cccc(Cl)c1)N1CCN(c2ccc(Nc3cccnc3)nn2)CC1,0,-4,16,6.1*,1,1
CC(C)(C)OC(=O)N1CCC[C@@H]1C(=O)Nc1ccc2[nH]ncc2c1,0,-3,19,5.8*,0,-6
COC(=O)[C@@H]1CCCN1Cc1ccc2c(c1)CN(Cc1ccc3c(c1)OCCO3)CCO2,0,0,16,-1,/,/
CCOC(=O)C1=C(C)N=c2s/c(=C/c3ccc(-c4ccc(Br)cc4)o3)c(=O)n2C1c1ccc(N(C)C)cc1 (centres undefined),0,6,-8,5.5*,0,-3
COc1cc(/C=N/O)ccc1OCc1ccc(F)cc1,0,-41,-11,-3,/,/
CCC(C)NC(=O)c1cn(-c2cccc(OC)c2)c(=O)c2ccccc12 (centres undefined),0,-3,3,5.4*,0,2
NNC(=O)CCN1CCN(Cc2ccc3c(c2)OCO3)CC1,0,-4,-8,8.5*,1,-8
Cc1cc(C)nc(SCC(=O)Nn2cnnc2)n1,0,2,-19,7.1*,0,-13
O=C(COc1ccc2ccccc2c1)NNC(=O)c1ccccc1Br,0,5,14,1,/,/
C/C(=N\NC(=O)c1ccc(F)cc1)c1ccccc1,0,-51,-2,5.4*,0,7
Cc1ccc(-n2cnc3cc(C(=O)NCc4ccc(F)cc4)ccc32)cc1Cl,0,-2,0,5.9*,0,-12
CC(=O)NC(=S)Nc1ccc(Br)c(C)n1,0,-40,9,-3,/,/
CC(=O)Nc1ccc(Nc2cc(C)nc(Nc3ccc4ncccc4c3)n2)cc1,0,27,10,1,/,/
COc1ccc(C(=O)NC(C)c2nnc(SCC(=O)Nc3ccccc3)n2C)cc1 (centres undefined),0,11,0,9.6*,1,3
O=C(CCc1nnc(COc2ccccc2)o1)NCc1nc2ccccc2s1,0,-1,9,5.1*,1,6
O=C1NCC(O)=C1C=NCCO,0,3,11,6.2*,1,3
SMILES,FBW7 activator,TEAD-YAP block,MITF inh,GPR151 activ,GPR151 conf act,GPR119 counter
COC(=O)c1ccc(NC(=O)CSc2nnc3[nH]c(=O)ccn23)cc1,0,14,2,6.3*,-1,-1
Cc1ccc(CNC(=O)c2cnc3scc(-c4ccc(Cl)s4)n3c2=O)o1,0,3,8,0,/,/
Cc1ccc(-n2nc3c(c2NC(=O)c2ccc(Cl)c([N+](=O)[O-])c2)CS(=O)C3)c(C)c1 (centres undefined),0,14,2,0,/,/
CC(=O)Nc1cccc(N=Cc2cc([N+](=O)[O-])cc(C)c2O)c1,0,-26,4,7.4*,-1,3
COC(=O)c1ccc(OCc2cc([N+](=O)[O-])ccc2OC)c(OC)c1,0,0,-1,-1,/,/
O=C(/C=C/c1ccc(OCc2ccccc2)cc1)NCc1ccco1,0,14,3,8.0*,0,0
CC(=O)Nc1ccc(/C=C(\C#N)c2nc3ccccc3[nH]2)cc1,0,-31,3,0,/,/
Cc1ccc(SCC(=O)Nc2cccc3ncccc23)cc1,0,4,11,6.0*,1,-9
COc1ccc(OC(C)C(=O)Nc2ccc(C)cc2C)cc1 (centres undefined),0,3,10,-2,/,/
Cc1nc(N2CCCC(C(N)=O)C2)c2nnn(Cc3ccccc3F)c2n1 (centres undefined),0,-16,-3,0,/,/
CSc1ccc(CN2CCC(N3CCCCC3)CC2)cc1,0,-3,13,0,/,/
CCOc1cc(CN2CCN(Cc3cc(OC)c(OC)cc3OC)CC2)ccc1OC,0,5,7,0,/,/
COc1ccc(-c2ccc(SCC(=O)NC(C)(C)C)nn2)cc1OC,0,1,0,2,/,/
CCOC(=O)/C(C#N)=C/c1ccc(-c2ccc([N+](=O)[O-])cc2OC)o1,0,10,1,1,/,/
c1ccc(-c2nc(-c3ccco3)[nH]c2-c2ccc3oc4ccc(-c5nc(-c6ccco6)[nH]c5-c5ccccc5)cc4c3c2)cc1,0,-2,2,0,/,/
O=c1[nH]cnc2c1[nH]c1ccccc12,0,19,9,8.7*,-1,7
CC1CCN(Cc2c(O)ccc3cc(-c4nc5ccccc5[nH]4)c(=O)oc23)CC1,1,-11,7,-1,/,/
Cc1ccccc1Nc1nc(N)nc(COC(=O)c2cc(=O)c3ccccc3o2)n1,0,-10,2,8.0*,-1,-1
CC(C)COc1ccc(-c2csc(N)n2)cc1,0,-32,-3,-1,/,/
Cc1nc(C)n(-c2ccc(Nc3cc(-c4nn(-c5nccs5)cc4-c4ccccc4)ccn3)cc2)n1,0,11,3,0,/,/
Cc1ccc(CN2CCN(Cc3cccc4nccnc34)CC2CCO)cc1 (centres undefined),0,-5,-1,6.7*,0,-13
Nc1c(Cl)cc(-n2c(-c3ccccc3)n[nH]c2=S)cc1Cl,0,5,-1,5.5*,0,-3
